PubChem BioAssay (NCATS)
Results filed as inconclusive are left out. A call without a number means that no potency is given here. Active and inactive are the calls of the source. Calls follow the shape of the dose curve; as a rule, active = well fitted activation curve with a large enough effect; inconclusive = small, poorly fitted or top-dose-only effect; inactive = no such curve, though single readings can be large or run the other way.

Target: Rap guanine nucleotide exchange factor 3 (Homo sapiens) (UniProt O95398)
Test: Confirmatory qHTS for agonist of cAMP-regulated guanine nucleotide exchange factor 3 (EPAC1) (AID 1645881); also: nearly all actives have a fitted effect of over 75% in size;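 as to activation: EPAC1 catalysed release of BODIPY-GDP from Rap1B seen as fluorescence loss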
Settings: EPAC1 Rap1B BODIPY-GDP exchange fluorescence; series mostly up to 154 µM
Potency is read from the fitted curve at half-maximal effect.

Chain of Rap guanine nucleotide exchange factor 3 (Homo sapiens) (O95398 whole entry, looked up): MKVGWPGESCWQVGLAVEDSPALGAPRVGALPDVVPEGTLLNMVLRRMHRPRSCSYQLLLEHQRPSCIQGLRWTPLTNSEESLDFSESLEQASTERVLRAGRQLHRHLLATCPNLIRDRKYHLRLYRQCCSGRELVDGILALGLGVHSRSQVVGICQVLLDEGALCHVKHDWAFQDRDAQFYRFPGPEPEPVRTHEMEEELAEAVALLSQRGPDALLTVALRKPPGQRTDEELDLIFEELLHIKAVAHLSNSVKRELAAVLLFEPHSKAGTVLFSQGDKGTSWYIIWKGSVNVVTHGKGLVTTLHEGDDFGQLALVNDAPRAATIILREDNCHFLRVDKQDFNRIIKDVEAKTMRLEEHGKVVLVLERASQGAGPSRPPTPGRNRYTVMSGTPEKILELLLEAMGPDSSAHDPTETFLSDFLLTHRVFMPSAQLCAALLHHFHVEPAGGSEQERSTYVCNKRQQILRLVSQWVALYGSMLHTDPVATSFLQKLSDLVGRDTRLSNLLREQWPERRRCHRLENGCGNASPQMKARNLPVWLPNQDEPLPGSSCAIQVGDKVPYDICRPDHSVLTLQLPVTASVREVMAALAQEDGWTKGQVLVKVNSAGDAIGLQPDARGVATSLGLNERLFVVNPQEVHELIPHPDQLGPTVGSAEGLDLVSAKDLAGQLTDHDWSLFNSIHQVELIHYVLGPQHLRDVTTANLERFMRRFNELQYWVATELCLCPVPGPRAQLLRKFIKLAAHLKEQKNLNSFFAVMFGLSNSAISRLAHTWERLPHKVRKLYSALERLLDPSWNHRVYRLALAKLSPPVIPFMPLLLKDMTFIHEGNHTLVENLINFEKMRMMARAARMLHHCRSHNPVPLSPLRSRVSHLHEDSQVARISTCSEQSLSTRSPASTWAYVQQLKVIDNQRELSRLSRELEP

SMILES	Potency
Cc1ccc(C)c(CN2C(=O)C(O)(c3c[nH]c4ccccc34)c3ccccc32)c1 (stereo not given)	inactive
CCOC(=O)c1c(C)[nH]c(C)c1C(=O)COC(=O)c1cc(OC)cc(OC)c1	inactive
C=CC[C@@H](Cc1ccc(F)cc1)C(=O)OC[C@@H]1CCCN1C(=O)[C@@H](CC=C)CC(=O)N(CCO)Cc1ccccc1	inactive
COc1ccccc1NS(=O)(=O)c1ccc2ccccc2c1	inactive
CN1C(=O)/C(=C2/C=Cc3ccccc3N2CCCS(=O)(=O)O)SC1=S	inactive
COc1ccc(CN(C)C(=O)c2ccc(OCC(=O)Nc3cccc(C(F)(F)F)c3)c(OC)c2)c(OC)c1	inactive
O=c1c2ccccc2c(C=Nc2ccc(O)cc2)c(O)n1-c1nccs1	inactive
CCN1/C(=C\c2ccc3ccccc3[n+]2CC)Sc2cc(C)ccc21	inactive
O=C(NC1CCCCC1)C(c1ccc(C(F)(F)F)cc1)n1c(=O)c(-c2ccco2)nc2ccccc21 (stereo not given)	inactive
COC1/C=C/OC2(C)Oc3c(C)c(O)c4c(O)c(c(/C=N/N5CCN(C)CC5)c(O)c4c3C2=O)NC(=O)/C(C)=C/C=C/C(C)C(O)C(C)C(O)C(C)C(OC(C)=O)C1C (stereo not given)	inactive
O=C(Cn1c(=O)c2ccccc2n(CC(=O)Nc2ccc(Cl)cc2)c1=O)NCCc1ccccc1	inactive
Cc1nn(C)cc1N1C(=O)c2cccc3c(N)ccc(c23)C1=O	112 µM (active)
CC(C)CCNC(=O)C(CC(C)C)N(Cc1ccc2c(c1)OCO2)C(=O)c1snc(C(N)=O)c1N (stereo not given)	inactive
Cc1csc2nc(-c3cccc(NC(=O)c4cccc(F)c4)c3)cn12	inactive
O=C(Nc1ncccc1O)c1c(O)c2ccccc2[nH]c1=O	inactive
CN(CC(=O)Nc1ccc(F)cc1)C(=O)COc1ccc(C(=O)c2ccccc2)cc1	inactive
COC(=O)C1CCN(c2nc3ccccc3nc2C(C#N)C(=O)NCCc2ccccc2)CC1 (stereo not given)	inactive
COc1ccccc1-c1nc2ccccc2n(CC(C)C)c1=O	inactive
CCOC(=O)C(C)Sc1ncc(OC)c(Sc2ccc(Cl)cc2)n1 (stereo not given)	inactive
Cc1ccc(C)c(Oc2nc3c(c(=O)n(C)c(=O)n3C)n2Cc2ccccc2)c1	inactive

SMILES	Potency
CN(N=Nc1ccc([N+](=O)[O-])cc1)c1ccccc1	112 µM (active)
COc1ccc2c(c1)OCC(Cc1ccc(OC)c(OC)c1)C2=O (stereo not given)	inactive
Cc1ccc2c(c1)-c1c(cnn1CC(=O)N1CCN(c3cccc(C(F)(F)F)c3)CC1)CO2	inactive
O=C(c1ccccc1Cc1ccccc1)N1CCN(S(=O)(=O)c2ccccc2Br)CC1	inactive
Cc1cc[n+](-c2[nH]c(=O)sc2/C=N/N=C(\[O-])c2ccccc2)cc1	inactive
CCOc1ccccc1C(=O)N1CCc2cc(OC)c(OC)cc2C1COc1ccc(OC)cc1 (stereo not given)	inactive
Nc1nc(CSc2ccc(Cl)cc2)nc(N2CCCCC2)n1	inactive
O=C1CN(C(=O)c2c(F)cccc2Cl)C(c2ccc(F)cc2)c2cc(Br)ccc2N1 (stereo not given)	inactive
COc1ccc(Cl)cc1NC(=O)COC(=O)c1cc(NS(=O)(=O)c2cccs2)ccc1O	inactive
COc1ccccc1CN(C)C(=O)C(c1ccccc1)c1ccccc1	inactive
Clc1ccc(OCCn2c(-c3ccco3)nc3ccccc32)cc1	inactive
O=c1[nH]c(Nc2ccc(F)cc2)cc2ccccc12	inactive
N#CC(C#N)=C1C=C2C=C(N3CCOCC3)CCC2CC1 (stereo not given)	44.7 µM (active)
Cc1nn(-c2ccccc2)c2nc(N)c(C#N)c(-c3ccc(O)c(O)c3)c12	inactive
Cc1cccc(C)c1Nc1c(-c2ccc(Cl)s2)nc2ncccn12	inactive
CCCN(CC(=O)Nc1ccccc1C)C(=O)c1oc2ccc(OCC)cc2c1C	inactive
CC1COc2ccccc2N1S(=O)(=O)c1ccc(Cl)cc1 (stereo not given)	inactive
CN(CC(=O)Nc1ccccc1Cl)C(=O)c1ccc(-c2cccc(C(F)(F)F)c2)o1	inactive
CCCCC[C@H](C)N1C[C@@H](COCc2ccccc2)Oc2cc(N3CC[C@H](N(C)C)C3)ccc2S1(=O)=O	inactive
Cc1ccc(S(=O)(=O)N2CCOCC2)cc1NC(=O)COC(=O)CCOc1ccc(C(C)(C)C)cc1	inactive
